Most compounds without a hit are left out; they make up all but 9.3% or so of the library.
M1 antagonist – antagonists of rat M1 muscarinic receptor. 64,000 tested, 3.4% active. AID 628, 2007. CHO-M1 cells, Fluo-4 calcium, ACh EC80 antagonist mode; hits give low values. B-score at 10 µM. Muscarinic acetylcholine receptor M1 (Rattus norvegicus), P08482;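 active means calcium fluorescence response, raw or row-and-column corrected B-score, differing from the plate sample mean either way at a set confidence level, mostly lower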
Target sequence (P08482 whole entry, looked up): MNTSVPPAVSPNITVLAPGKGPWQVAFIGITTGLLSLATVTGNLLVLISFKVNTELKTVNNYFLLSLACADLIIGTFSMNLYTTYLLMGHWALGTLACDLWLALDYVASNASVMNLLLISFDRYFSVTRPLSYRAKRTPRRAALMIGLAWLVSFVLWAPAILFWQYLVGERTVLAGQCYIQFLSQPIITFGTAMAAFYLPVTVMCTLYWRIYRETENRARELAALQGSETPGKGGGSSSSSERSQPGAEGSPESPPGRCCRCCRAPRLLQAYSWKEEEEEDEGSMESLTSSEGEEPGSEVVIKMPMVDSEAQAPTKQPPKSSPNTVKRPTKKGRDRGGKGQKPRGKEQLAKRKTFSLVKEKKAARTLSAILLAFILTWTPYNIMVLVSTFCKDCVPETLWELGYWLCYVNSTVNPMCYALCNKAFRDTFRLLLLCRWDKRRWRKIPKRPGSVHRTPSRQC
Htt clearance – clearance of mutant huntingtin inclusions, primary screen, imaging, HeLa Exon1htt(103Q)mCFP, confocal imaging. aggregate imaging; zero = plate's median compound well. inhibition, % at 1.5 µM. 47,000 tested, 0.42% active;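 active means inhibition of aggregate fluorescence above about 70%, also judged a hit by eye on the cell image, limit read from the data, passing the limit was not always enough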;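 further: cells exposed to compound for three days before fixation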
M1 ag – M1 muscarinic receptor agonists, primary screen, CHO-M1 cells, Fluo-4 calcium, agonist mode | AID 626, 2007 | Fluo-4 calcium fluorescence; hits give high values | 64,000 tested, 3% active | Muscarinic acetylcholine receptor M1 | B-score at 10 µM;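 active means fluorescence rise, raw or as B-score row- and column-corrected plate score, outside the 99.7% band of its plate's samples, either direction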
Autofluor 339 – intrinsic fluorescence of library compounds, ex339/em460 – biochemical, MLSMR library, data from DPM-DC assay, artefact control, profiling panel; compound autofluorescence, ex339/em460 nm, NADH buffer; hits give high values; 1 = no-compound wells, NADH background; fluorescence fold increase at 10 µM; 65,000 tested, 5.5% active; AID 709, 2007;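 active means at 10 µM, mean starting fluorescence two-fold or more over control wells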;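 further: signal is the first read of a kinetic run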
A340 absorber – compound light absorbance at 340 nm, profiling panel, artefact control, biochemical, MLSMR library, data from PS, PMK, MK assays. compound absorbance at 340 nm, fold over control. fold change at 10 µM. 65,000 tested, under 10 active. AID 708, 2007;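 active means at 10 µM dose, initial 340 nm absorbance at least 2 fold that of control wells; inactive means change under 2 fold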;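 further: initial absorbance extrapolated from kinetic A340 decline of NADH oxidation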
NADH enzymes – inhibitors of PK/LDH coupling enzymes, profiling panel, artefact control, biochemical, MLSMR library. coupled PK/LDH NADH assays, four targets. IC50, µM (doses to about 10 µM), for the others: at the top dose inhibition. 65,000 tested, 0.02% active;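 active means single-dose screening hits from any of four coupled enzyme assays that gave an IC50 when retested across doses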;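 further: the DPM-DC format reads NADH fluorescence rather than 340 nm absorbance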
Numbers without * were called inactive; . = no result shown.

SMILES | M1 antagonist | Htt clearance | M1 ag | Autofluor 339 | A340 absorber | NADH enzymes
OC1(c2ccc(F)cc2)CCN(Cc2nnnn2Cc2cccs2)CC1 | -1.2 | 12 | -0.25 | 1.1 | 1 | 5%
CCOc1ccc(CCNC(=O)Cc2nn[nH]n2)cc1OCC | -0.0055 | . | 1.3 | 1.1 | 1 | 3%
COc1ccc(-n2ncc3c(N4CCC(C(N)=O)CC4)ncnc32)cc1 | 0.055 | . | -0.15 | 1.1 | 0.99 | 4%
CCOc1nc(-c2ccc(OC)cc2)ccc1-c1noc(C)n1 | 1.8 | 17 | 0.35 | 3.8* | 1.2 | 7%
O=C(CSc1nnnn1-c1cccc2c1CCCC2)N1CCOCC1 | 2.7* | 12 | -0.11 | 1.1 | 1 | 6%
COc1cccc2[nH]c3c(N4CCC(C(N)=O)CC4)ncnc3c12 | 0.35 | 2 | -0.94 | 3.7* | 1.1 | 8%
CC1(C(=O)N(c2ccccc2)C(C(=O)NC2CCCC2)c2ccccn2)CC(=O)N=C2C=CC=CN21 (configuration not stated) | -1 | 15 | -1.1 | 4.7* | 1.1 | 12%
COC(=O)c1[nH]c2cccc(OC)c2c1NC(=O)CN1CCN(c2cccc(OC)c2)C(C)C1 (configuration not stated) | -0.57 | 13 | 2.2 | 3* | 1.1 | 13%
Cc1cccn2c(=O)c3cc(C(=O)NCCN4CCOCC4)n(Cc4ccccc4)c3nc12 | 0.45 | . | 0.49 | 3.8* | 1.1 | 9%
Cc1ccc(S(=O)(=O)N2CCCC(C(=O)N(Cc3cccs3)C3CC3)C2)cc1 (configuration not stated) | 0.32 | . | 0.1 | 1.1 | 1.1 | 6%
C=CCn1c(C)cc(C(=O)CSc2nnc(NCc3ccccc3)s2)c1C | 1.9* | -26 | -0.065 | 1.1 | 1.1 | 4%
Cc1ccc2nc(NC(=O)CCn3c(=O)sc4ccccc43)sc2c1 | . | 32 | . | . | . | .
CC(=O)Nc1ccc2oc(-c3ccccc3Br)nc2c1 | 0.12 | 34 | -0.051 | 2.2* | 1 | 11%
Cc1cccc(NC(=O)CCSc2nncn2C)c1 | . | 33 | . | . | . | .
CC(=O)N1CCN2C(=O)C1CCCC(=O)c1cc(C)ccc12 (configuration not stated) | . | 45 | . | . | . | .
O=C(Nc1ccc2c(c1)oc1ccccc12)c1ccc2c(c1)OCO2 | 0.59 | -4 | -0.043 | 1.9 | 1.1 | 13%
C#CCn1c(=NC(=O)CSCC(=O)N2CCOCC2)sc2ccccc21 | -0.16 | . | -0.22 | 1.1 | 1.1 | 0%
Cc1ccc2[nH]c(-c3ccccc3)c(CN3CCOCC3)c(=O)c2c1 | . | -65 | . | . | . | .
COC(=O)Nc1c(-c2ccccc2)nc2ccccn12 | 0.094 | . | -0.0098 | 2.1* | 1.1 | 2%
COc1ccc(-c2nnc3sc(-c4c(OC)cccc4OC)nn23)cc1 | -0.13 | . | -0.65 | 1 | 0.99 | 3%
Cc1nn(Cc2ccc(Cl)cc2)c(C)c1NC(=O)c1cc(-c2ccc3c(c2)OCO3)on1 | 0.0093 | -5 | -0.19 | 1.1 | 0.98 | 6%
CCOc1ccc2nc(C)cc(C(=O)O)c2c1 | -0.41 | -4 | -0.027 | 3.8* | 0.99 | 7%
Cc1cccc(NC(=O)C2CCCN2S(=O)(=O)c2cccc3cccnc23)c1 (configuration not stated) | 0.74* | -118 | 0.72 | 1.1 | 1.1 | 0%
COc1ccc2nc(C)cc(C(=O)O)c2c1 | 1.1 | . | -0.53 | 3.8* | 1 | 4%

Compound activity (PubChem)
